From the supplement of paper PMC11732987, “Enantioselective OTUD7B fragment discovery through chemoproteomics screening and high-throughput optimisation” (Communications Chemistry, 2025)

Key:
Experiment in all cases: log2 ratio of Biotin-Ahx-Ub-VS probe labelling (fragment/DMSO); higher = less target engagement (more negative = stronger competition), active = hit call of the paper (q ≤ 0.05, log2 ratio ≤ -1)
Settings in all cases: compound concentration: 200 uM; treatment time: 3 h
[1] = molecular target: USP34 (UniProt Q70CQ2)
USP34, sequence (Q70CQ2 whole entry, the tested form may be a part): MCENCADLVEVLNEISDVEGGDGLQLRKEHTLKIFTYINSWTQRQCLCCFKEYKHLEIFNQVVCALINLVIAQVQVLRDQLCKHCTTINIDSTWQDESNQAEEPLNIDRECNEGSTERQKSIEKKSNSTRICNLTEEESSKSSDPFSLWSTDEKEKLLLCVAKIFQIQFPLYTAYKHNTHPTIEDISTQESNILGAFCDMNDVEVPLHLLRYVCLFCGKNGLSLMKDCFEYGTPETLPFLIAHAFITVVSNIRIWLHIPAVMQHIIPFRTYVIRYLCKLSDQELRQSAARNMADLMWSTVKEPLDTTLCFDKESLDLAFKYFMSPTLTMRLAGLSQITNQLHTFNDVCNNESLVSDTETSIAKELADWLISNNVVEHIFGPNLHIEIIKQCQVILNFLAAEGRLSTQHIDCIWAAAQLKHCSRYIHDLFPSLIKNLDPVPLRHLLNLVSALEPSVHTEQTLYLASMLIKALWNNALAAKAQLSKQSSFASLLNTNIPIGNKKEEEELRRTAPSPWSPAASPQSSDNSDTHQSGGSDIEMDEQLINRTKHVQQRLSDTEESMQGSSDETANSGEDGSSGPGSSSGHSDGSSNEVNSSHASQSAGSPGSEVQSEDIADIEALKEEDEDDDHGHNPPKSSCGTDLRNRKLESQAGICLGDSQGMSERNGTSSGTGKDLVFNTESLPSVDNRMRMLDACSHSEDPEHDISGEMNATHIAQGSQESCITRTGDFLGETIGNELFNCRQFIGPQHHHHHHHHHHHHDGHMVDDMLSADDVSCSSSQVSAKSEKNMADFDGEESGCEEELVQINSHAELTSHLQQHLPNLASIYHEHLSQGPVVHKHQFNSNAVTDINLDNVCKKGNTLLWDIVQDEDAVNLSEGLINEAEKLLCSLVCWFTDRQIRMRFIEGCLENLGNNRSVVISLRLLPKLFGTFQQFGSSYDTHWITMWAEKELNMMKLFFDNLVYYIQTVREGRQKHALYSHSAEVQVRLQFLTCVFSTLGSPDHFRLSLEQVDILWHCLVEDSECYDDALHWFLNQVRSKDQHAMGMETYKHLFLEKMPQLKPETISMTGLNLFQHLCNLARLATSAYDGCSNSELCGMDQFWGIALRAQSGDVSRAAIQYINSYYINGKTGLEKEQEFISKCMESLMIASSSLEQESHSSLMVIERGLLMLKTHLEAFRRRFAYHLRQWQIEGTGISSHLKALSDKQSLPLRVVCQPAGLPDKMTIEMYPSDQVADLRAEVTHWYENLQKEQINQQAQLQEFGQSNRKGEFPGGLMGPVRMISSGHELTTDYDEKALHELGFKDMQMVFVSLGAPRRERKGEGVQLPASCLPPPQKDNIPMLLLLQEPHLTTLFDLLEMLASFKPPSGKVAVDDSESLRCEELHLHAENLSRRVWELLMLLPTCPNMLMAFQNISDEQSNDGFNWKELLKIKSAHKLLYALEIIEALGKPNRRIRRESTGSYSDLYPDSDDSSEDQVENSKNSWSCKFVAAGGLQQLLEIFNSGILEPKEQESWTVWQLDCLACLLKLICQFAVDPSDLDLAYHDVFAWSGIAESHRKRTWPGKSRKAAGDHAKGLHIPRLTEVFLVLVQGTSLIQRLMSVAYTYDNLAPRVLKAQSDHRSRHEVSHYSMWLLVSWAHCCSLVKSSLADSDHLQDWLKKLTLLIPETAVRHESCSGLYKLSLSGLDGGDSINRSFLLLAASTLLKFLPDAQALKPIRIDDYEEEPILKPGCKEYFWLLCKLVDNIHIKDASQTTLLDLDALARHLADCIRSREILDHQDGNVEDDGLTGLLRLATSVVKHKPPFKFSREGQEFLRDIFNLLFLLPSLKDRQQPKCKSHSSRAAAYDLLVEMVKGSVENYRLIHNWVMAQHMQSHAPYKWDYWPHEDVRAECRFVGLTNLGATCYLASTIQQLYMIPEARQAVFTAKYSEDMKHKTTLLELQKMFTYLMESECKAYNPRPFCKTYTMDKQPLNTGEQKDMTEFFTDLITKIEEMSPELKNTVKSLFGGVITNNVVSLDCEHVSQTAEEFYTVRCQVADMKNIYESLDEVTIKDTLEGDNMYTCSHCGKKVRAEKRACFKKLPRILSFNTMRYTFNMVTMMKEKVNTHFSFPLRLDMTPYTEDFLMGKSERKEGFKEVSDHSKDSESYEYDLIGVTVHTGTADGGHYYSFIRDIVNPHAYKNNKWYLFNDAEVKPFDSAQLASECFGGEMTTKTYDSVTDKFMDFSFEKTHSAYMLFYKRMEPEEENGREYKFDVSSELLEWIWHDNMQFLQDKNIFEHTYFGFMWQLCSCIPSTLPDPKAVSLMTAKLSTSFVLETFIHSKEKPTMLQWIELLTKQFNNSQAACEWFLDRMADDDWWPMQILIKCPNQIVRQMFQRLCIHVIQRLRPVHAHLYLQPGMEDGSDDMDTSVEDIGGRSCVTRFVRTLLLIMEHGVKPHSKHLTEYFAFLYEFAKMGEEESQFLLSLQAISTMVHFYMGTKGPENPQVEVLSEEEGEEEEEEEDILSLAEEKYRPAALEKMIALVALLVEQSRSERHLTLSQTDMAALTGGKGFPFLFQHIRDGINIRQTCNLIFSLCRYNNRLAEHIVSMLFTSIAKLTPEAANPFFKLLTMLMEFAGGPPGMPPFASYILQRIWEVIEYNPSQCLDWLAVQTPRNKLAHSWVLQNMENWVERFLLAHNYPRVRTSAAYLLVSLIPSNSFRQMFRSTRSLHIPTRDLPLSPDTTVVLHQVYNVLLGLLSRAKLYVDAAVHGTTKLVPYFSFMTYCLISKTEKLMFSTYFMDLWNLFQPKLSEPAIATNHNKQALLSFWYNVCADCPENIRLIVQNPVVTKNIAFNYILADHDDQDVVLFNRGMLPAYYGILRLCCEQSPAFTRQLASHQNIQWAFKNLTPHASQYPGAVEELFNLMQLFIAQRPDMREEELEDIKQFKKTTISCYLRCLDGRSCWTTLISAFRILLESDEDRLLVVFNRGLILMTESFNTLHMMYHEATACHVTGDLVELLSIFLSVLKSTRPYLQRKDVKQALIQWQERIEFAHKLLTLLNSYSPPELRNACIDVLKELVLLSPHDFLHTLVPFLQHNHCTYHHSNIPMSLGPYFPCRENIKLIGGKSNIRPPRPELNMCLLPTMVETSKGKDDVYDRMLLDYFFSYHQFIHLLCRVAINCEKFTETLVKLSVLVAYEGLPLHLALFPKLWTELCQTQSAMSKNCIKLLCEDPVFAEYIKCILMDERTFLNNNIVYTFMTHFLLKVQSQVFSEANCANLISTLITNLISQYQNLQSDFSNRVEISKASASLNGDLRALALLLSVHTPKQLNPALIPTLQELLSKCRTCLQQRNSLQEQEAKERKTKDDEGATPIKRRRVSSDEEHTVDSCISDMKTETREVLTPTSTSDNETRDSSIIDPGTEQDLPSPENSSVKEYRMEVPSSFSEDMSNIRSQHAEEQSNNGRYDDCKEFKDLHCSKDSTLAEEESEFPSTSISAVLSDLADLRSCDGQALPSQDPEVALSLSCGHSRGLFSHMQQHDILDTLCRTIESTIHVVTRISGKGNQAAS
How it was run: (§1)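 Global-median-normalised Spectronaut label-free quantities were compared by unpaired t-test, and values are average log2 ratios of fragment over vehicle. Only proteins with ≥2 unique peptides were used. HEK293T lysate (495 µg per sample) was treated in triplicate with fragment at 200 µM or vehicle for 3 h and then with Biotin-Ahx-Ub-VS at 0.5 µM final for 1 h. Labelled DUBs were then NeutrAvidin-enriched, digested with LysC and trypsin, and run by diaPASEF LC-MS/MS.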

[2] = molecular target: T1, USP36 (UniProt Q9P275)
T1 sequence (whole entry): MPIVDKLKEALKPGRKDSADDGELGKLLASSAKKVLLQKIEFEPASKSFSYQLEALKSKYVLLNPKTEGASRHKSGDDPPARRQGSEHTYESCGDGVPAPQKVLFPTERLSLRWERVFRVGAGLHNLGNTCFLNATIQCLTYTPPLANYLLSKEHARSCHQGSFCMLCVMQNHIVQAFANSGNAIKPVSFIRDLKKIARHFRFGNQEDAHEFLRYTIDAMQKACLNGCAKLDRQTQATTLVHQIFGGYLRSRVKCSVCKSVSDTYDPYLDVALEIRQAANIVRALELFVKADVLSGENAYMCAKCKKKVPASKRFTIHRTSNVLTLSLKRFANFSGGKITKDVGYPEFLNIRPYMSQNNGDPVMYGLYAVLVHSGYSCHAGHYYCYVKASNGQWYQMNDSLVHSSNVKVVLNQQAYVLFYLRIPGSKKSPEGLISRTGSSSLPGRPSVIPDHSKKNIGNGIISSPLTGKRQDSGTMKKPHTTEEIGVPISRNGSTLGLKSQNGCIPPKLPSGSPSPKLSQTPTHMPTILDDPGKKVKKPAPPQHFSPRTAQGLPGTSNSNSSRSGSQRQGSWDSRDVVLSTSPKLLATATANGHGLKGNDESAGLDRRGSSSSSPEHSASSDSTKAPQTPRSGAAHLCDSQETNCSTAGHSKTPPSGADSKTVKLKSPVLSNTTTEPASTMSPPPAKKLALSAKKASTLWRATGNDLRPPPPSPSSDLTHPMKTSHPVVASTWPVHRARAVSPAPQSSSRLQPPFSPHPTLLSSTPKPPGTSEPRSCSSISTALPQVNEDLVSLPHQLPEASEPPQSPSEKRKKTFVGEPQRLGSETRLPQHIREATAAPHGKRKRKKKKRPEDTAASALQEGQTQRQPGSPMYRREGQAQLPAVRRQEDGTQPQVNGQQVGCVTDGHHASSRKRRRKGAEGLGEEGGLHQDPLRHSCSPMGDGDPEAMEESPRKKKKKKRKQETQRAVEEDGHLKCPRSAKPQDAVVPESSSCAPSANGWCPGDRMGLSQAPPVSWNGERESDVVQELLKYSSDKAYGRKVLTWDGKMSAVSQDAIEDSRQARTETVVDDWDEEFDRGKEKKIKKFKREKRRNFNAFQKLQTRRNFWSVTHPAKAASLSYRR
How it was run: as §1

[3] = molecular target: T2, USP38 (UniProt Q8NB14)
T2 sequence (whole entry): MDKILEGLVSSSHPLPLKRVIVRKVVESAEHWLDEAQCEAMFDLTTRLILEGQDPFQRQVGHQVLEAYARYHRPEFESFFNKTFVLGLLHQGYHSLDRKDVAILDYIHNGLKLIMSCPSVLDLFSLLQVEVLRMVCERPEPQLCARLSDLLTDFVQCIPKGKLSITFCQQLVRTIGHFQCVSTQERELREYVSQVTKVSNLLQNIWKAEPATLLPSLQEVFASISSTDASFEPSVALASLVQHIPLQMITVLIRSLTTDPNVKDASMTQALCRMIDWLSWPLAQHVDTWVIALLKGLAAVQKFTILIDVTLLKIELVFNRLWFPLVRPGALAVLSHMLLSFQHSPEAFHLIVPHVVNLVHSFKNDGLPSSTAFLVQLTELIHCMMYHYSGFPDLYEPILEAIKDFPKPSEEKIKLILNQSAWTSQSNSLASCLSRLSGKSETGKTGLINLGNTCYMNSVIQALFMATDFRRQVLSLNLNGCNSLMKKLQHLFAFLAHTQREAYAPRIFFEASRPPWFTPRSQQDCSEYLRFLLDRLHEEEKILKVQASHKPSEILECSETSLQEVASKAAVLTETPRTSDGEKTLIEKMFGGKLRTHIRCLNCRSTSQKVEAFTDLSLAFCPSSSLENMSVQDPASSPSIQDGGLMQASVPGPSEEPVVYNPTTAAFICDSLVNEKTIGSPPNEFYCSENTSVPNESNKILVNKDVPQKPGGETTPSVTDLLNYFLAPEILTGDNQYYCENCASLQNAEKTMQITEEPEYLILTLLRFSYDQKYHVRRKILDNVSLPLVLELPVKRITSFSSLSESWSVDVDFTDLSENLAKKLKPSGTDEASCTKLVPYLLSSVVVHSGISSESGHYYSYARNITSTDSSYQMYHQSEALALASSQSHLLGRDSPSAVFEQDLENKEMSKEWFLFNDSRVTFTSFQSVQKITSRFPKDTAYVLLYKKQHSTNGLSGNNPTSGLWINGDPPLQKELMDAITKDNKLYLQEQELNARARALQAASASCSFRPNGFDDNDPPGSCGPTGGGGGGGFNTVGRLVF
How it was run: as §1

[4] = molecular target: T3, USP39 (UniProt Q53GS9)
T3 sequence (whole entry): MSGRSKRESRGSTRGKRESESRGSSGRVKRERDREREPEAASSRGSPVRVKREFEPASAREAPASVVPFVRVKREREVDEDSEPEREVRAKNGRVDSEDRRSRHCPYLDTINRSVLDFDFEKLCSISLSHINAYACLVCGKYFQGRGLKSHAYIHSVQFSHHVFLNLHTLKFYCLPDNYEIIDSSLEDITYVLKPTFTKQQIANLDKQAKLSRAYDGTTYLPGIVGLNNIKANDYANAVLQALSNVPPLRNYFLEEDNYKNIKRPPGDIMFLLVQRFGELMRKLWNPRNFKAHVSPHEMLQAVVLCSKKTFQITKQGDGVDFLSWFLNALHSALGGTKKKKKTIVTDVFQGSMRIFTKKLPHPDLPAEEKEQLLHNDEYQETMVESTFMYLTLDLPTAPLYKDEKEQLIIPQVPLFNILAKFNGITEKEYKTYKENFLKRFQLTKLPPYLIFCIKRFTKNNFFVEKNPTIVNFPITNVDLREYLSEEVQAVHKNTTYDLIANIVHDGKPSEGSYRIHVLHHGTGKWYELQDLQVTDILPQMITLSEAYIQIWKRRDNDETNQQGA
How it was run: as §1

[5] = molecular target: T4, USP4 (UniProt Q13107)
T4 sequence (whole entry): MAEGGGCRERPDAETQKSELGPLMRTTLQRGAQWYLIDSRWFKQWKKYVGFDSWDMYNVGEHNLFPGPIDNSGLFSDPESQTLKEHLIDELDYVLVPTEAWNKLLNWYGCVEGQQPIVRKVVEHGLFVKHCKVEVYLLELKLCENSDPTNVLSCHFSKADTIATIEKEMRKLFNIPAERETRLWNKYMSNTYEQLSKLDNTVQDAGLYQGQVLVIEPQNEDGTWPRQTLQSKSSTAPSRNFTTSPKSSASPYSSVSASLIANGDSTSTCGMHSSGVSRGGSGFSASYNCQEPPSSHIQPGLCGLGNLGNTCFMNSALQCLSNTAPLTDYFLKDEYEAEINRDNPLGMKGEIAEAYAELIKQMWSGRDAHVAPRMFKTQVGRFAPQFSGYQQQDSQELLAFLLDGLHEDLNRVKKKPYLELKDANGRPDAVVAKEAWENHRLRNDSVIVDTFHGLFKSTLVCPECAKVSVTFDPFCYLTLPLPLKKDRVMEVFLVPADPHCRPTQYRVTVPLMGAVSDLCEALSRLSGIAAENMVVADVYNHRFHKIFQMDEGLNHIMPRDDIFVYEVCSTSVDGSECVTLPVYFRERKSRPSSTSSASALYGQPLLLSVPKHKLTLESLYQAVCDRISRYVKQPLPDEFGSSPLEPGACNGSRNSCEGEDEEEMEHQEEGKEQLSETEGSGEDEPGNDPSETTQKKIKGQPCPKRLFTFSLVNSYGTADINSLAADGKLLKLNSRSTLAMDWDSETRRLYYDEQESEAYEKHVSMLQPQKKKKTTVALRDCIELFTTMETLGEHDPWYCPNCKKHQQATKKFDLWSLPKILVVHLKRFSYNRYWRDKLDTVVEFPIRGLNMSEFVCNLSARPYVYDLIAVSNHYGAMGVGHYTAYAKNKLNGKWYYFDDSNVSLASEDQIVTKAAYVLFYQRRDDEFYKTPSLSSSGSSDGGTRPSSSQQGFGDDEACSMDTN
How it was run: as §1

Measured: log2 ratio of Biotin-Ahx-Ub-VS probe labelling

O=C(CCl)N1CCc2sccc2C1
inactive: [1] -0.165 | [2] -0.212 | [3] -0.305 | [4] 0.0206 | [5] -0.861
